Compounds with a hit are over-represented: about 3.9% of the library has one in this group of screens.
Tb PFK inh = qHTS Assay to Find Inhibitors of T. brucei phosphofructokinase | ATP-dependent 6-phosphofructokinase (Trypanosoma brucei brucei), O15648 | T. brucei PFK, ADP-Glo luminescence | Potency, µM (highest dose often 57.5 µM), for the others: top-dose activity, negative = inhibition, hits mostly inhibitors | 0.17% of 330,000 active;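 further: 0% = uninhibited 1x PFK enzyme wells and -100% = no-enzyme wells; nearly all actives have a fitted effect of over 60% in size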
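In TEA buffer at pH 8.0 with 5 mM MgCl2, enzyme (1.25 nM) converted F6P (0.5 mM) and ATP (0.1 mM) for 45 min at room temperature. ADP product was read by luciferase luminescence.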
VDR inhibitor = Inhibitors of the vitamin D receptor (VDR): qHTS; 0.93% of 400,000 active; Potency, µM, inactives show max response, negative = inhibition, hits mostly inhibitors; VDR-SRC2-3 peptide fluorescence polarization, 2 h; AID 504847, 2011; Vitamin D3 receptor (Homo sapiens), P11473; further: on the % scale 0 is the no-effect control and ±100 the full control effect
Target sequence (P11473 whole entry, looked up): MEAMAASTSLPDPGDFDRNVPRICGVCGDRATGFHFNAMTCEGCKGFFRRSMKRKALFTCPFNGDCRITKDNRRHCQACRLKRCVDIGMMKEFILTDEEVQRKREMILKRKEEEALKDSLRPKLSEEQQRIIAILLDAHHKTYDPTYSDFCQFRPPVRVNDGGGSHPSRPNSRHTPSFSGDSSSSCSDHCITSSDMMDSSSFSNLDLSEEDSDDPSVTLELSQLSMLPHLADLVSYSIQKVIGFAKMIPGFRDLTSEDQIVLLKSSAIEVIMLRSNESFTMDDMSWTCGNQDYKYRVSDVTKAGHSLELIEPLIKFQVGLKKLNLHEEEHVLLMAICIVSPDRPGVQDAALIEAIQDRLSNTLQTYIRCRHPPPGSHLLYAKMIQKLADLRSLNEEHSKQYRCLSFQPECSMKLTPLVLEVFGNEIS
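The screen uses fluorescence polarization to detect compounds that interfere with recruitment of the SRC2-3 coactivator peptide to VDR; plates are read after 2 h at room temperature.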
PLK1 PBD inh = qHTS for Inhibitors of PLK1-PDB (polo-like kinase 1 - polo-box domain): Primary Screen | Serine/threonine-protein kinase PLK1 (Homo sapiens), P53350 | Plk1 PBD binding of FITC phosphopeptide, fluorescence polarization | Potency, µM, for inactives: max response, negative = inhibition, hits mostly inhibitors | 2.8% of 360,000 active | AID 720504, 2013; further: series mostly up to about 57 µM; on the % scale 0 is the no-effect control and ±100 the full control effect; nearly all actives have a fitted effect of over 65% in size
BRCA1 expr act = qHTS Assay to Identify Small Molecule Activators of BRCA1 Expression; MCF7-BRCA1-FFLuc reporter, luminescence, 48 h; response scale: scaled: vehicle 0%, 10 µM genistein 100%; Potency, µM (doses to about 46.1 µM), for inactives: at the highest dose activation, actives largely listed as activators; 1.1% of 380,000 active; AID 624202, 2012; further: nearly all actives have a fitted effect of over 80% in size
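48 h compound treatment of MCF7-BRCA1-FFLuc cells (phenol-red free MEM, 37 °C), then 15 min with luciferase substrate and luminescence imaging.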
* hit, by the source's call; u = inconclusive; x = not tested or not shown. The call rests on the fitted dose curve; in most records, active means well fitted curve in the direction sought with a large enough effect; inconclusive means small, poorly fitted or top-dose-only effect, or another doubt; inactive means no such curve, though single readings can be large; an effect the other way counts as inactive or inconclusive. Potency means the concentration at half of the fitted maximal effect.

SMILES | Tb PFK inh | VDR inhibitor | PLK1 PBD inh | BRCA1 expr act
O=C(c1csnn1)N1CCC2(CC1)CN(Cc1ccncc1)C2 | x | 2% | x | x
CCOC(=O)[C@]12Cc3c(cc(OC)c(OC)c3OC)[C@H]1N(C(C)C)C(=O)c1ccccc12 | x | x | 13µM* | -23%
S=c1[nH]c2cc(Br)cnc2[nH]1 | 3% | -6% | 13µM* | -6%
COc1cc(/C=C2/SC(=S)N(Cc3ccccc3)C2=O)ccc1OCC(=O)O | 4% | 89µM* | u | -30%
CCCCCCCCc1[se]c2ccccc2c1I | x | -4% | x | x
CCN1CC2(OC(=O)c3ccccc3NC(C)=O)CCC(OC)[C@]34C1[C@H](CC23)[C@@]1(O)C[C@H](OC)[C@H]2CC4C1(O)[C@H]2OC (some centres undefined) | x | 0% | x | x
CCCSP(=S)(OCC)Oc1ccc(Cl)cc1Cl (centres undefined) | x | 7.1µM* | x | x
O=C1CN=C(c2ccccc2)c2cc(Cl)ccc2N1CC1CC1 | x | -24% | x | x
Cc1ccc(C(=O)Nc2nc3ccccc3[nH]2)cc1 | -11% | 5% | -4% | -79%
Cc1cccc(OCCn2cccc2/C=C2/C(=O)NC(=O)N(Cc3ccco3)C2=O)c1 | -5% | 8% | 1.9µM* | 8%
CC(=O)NCC(N)C(=O)c1ccc(C)cc1 (centres undefined) | x | x | x | -15%
O=C1NC(=S)NC(=O)C1=Cc1ccc2c(c1)CCN2CCCCl | -15% | u | 2.7µM* | 4%
O=C1NC(=O)N(c2ccc3c(c2)OCO3)C(=O)/C1=C\c1ccsc1 | 3% | u | 4.7µM* | -6%
Nc1cc2nc3ccccc3nc2cc1N | -11% | 3% | 6.7µM* | 44%
C[N+]1(C)CCc2cc3c(cc2C1C1OC(=O)c2c1ccc1c2OCO1)OCO3 (centres undefined) | x | -6% | x | x
CC1CC[C@@]2(OC1)OC1C(O)C3C4CC[C@H]5CC(O[C@@H]6O[C@@H](CO)[C@H](OC7OC(CO)C(O)C(OC8OCC(O)C(O)[C@H]8O)[C@@H]7O[C@@H]7OC(CO)[C@H](O)[C@@H](O[C@@H]8OC(CO)C(O)C(O)C8O)C7O)C(O)C6O)C(O)C[C@]5(C)C4CC[C@]3(C)C1C2C (some centres undefined) | x | 4% | x | x
COc1ccc(OCC(=O)N2CCN(Cc3cc(=O)n4nc(-c5ccccc5C)sc4n3)CC2)cc1 | x | 5% | x | -20%
CCOC(=O)[C@@]1(C#N)[C@@H]2C=CC(C(N)=O)=CN2[C@@H](C(N)=O)[C@@H]1c1cccc(Cl)c1 | -5% | -2% | 27µM* | -14%
CC1(C)C(O)CC(O)[C@]2(C)C1CC(O)[C@]1(C)C2CC[C@@]2(C)C(c3ccoc3)CC3OC312 (some centres undefined) | x | -27% | x | x
CC(C)CS(=O)(=O)C1=NN2C(=N)/C(=C\c3ccc(OC(=O)c4ccco4)cc3)C(=O)N=C2S1 | 0% | u | 21µM* | -3%
CC1=NCCc2c1[nH]c1cc(O)ccc21 | 2% | 13% | 1.2µM* | -3%
CSC(=S)NCc1c[nH]c2ccccc12 | x | 0% | x | x
Cc1cc(/C=C2\C(=O)NC(=O)N(c3ccc(Cl)cc3)C2=O)c(C)n1-c1cccc(C(=O)O)c1 | 23% | 8% | 27µM* | 7%
ClCC1C(CCl)C2(Cl)C(Cl)=C(Cl)C1(Cl)C2(Cl)Cl (centres undefined) | x | 4% | x | x
COc1ccc(C=C2C(=O)N(C)C(=O)N(C)C2=O)cc1CSc1ccccn1 | 0% | 79µM* | 6µM* | -26%
SMILES | Tb PFK inh | VDR inhibitor | PLK1 PBD inh | BRCA1 expr act
CC(=O)O[C@H]1C(=O)[C@@]2(C)C([C@H](OC(=O)c3ccccc3)[C@]3(O)C[C@H](OC(=O)[C@H](O)[C@@H](NC(=O)c4ccccc4)c4ccccc4)C(C)=C1C3(C)C)[C@]1(OC(C)=O)CO[C@@H]1C[C@@H]2OC(=O)[C@H](C)NC(=O)c1ccc(-c2c3ccc(=O)cc-3oc3cc(O)ccc23)c(C(=O)O)c1 (some centres undefined) | x | -14% | x | x
CCOC(=O)[C@]12Cc3ccccc3[C@H]1N(Cc1ccccc1)C(=O)c1ccccc12 | x | -3% | 3% | -21%
COCCNC(=O)Cn1cc(/C=C2\C(=O)NC(=O)N(c3cccc(C)c3C)C2=O)c2ccccc21 | u | u | 3.8µM* | -2%
COc1ccccc1N1CCN(Cc2ccccc2Cl)CC1 | -3% | 1% | 0% | -1%
c1cncc([C@@H]2CCCCN2)c1 | x | 6% | x | x
On1ccccc1=S | -25% | 22µM* | u | -12%
CCOC(=O)[C@]12Cc3ccccc3[C@H]1N(C(C)C)C(=O)c1cc(OC)ccc12 | x | x | 7.5µM* | -57%
CC[C@H](C)/C=C(C)/C=C/C1=CC2=C(Cl)C(=O)[C@](C)(OC(C)=O)C(=O)C2=CO1 | 0% | u | 1.1µM* | -9%
Cc1ccnc(-n2c(C)cc(C=C3C(=O)N(C)C(=S)N(C)C3=O)c2C)c1 | -1% | u | 1.2µM* | 9%
Cc1ccc(N2C(=O)/C(=C/N3CCN(C(=O)c4ccco4)CC3)C(=O)NC2=S)cc1C | 4% | -11% | 24µM* | 13%
Cc1ccc2nc(C)n(-c3ccc(F)cc3)c(=O)c2c1 | 4% | -17% | 21µM* | 15%
CCCCc1ccc(NC(=O)c2cccn(Cc3ccc(Cl)cc3)c2=O)cc1 | x | -9% | x | 11%
COc1cc(OC)c(OC)cc1/C=C1/C(=O)NC(=O)N(Cc2ccccc2)C1=O | 7% | -5% | u | 1%
N=c1c2c(n(Cc3ccc(Cl)cc3Cl)c3c1CCC3)CCCC2 | -1% | 9% | -19% | -83%
COC(=O)[C@@]1(OC)C[C@@H]2O[C@@]1(C)n1c3ccccc3c3c4c(c5c6ccccc6n2c5c31)C(=O)N(C)C4 | x | -24% | x | x
C=CCN1C(=O)NC(=O)/C(=C/c2cnc(SC)nc2)C1=O | 2% | 28µM* | 11µM* | 3%
CC(C)c1c(CN(C)[C@@H](C)Cc2ccccc2)n(C)n(-c2ccccc2)c1=O | x | -2% | x | x
Cc1cc(C)cc(-n2c(C)cc(/C=C3\C(=O)NC(=O)N(C)C3=O)c2C)c1 | -1% | -5% | u | -16%
CCCCOC(=O)N(C)SN(C)C(=O)Oc1cccc2c1OC(C)(C)C2 | x | 3.2µM* | x | x
Cc1cc(C)cc(N2C(=O)NC(=O)/C(=C\c3cccn3-c3ccc(Cl)cc3)C2=O)c1 | -2% | -1% | 1.2µM* | -69%
O=c1[nH]c2sccc2c2ccccc12 | x | 1% | x | x
N#CC(C#N)=Cc1cc(O)c(O)c(O)c1 | x | 22µM* | x | x
Cc1ccc(NC(=O)N(C)C)cc1Cl | x | 7% | x | x
CCCc1[nH][nH]c(=O)c1C(c1ccccc1)C(C#N)C#N (centres undefined) | -19% | u | 12µM* | -5%
CN1Cc2ccccc2[C@@H]2c3cccc4[nH]cc(c34)C[C@H]21 | x | 14µM* | x | x

Source: PubChem BioAssay (National Center for Advancing Translational Sciences (NCATS))
